# Results published in PubChem BioAssay (Tox21).
# Results filed as inconclusive are left out. A call without a number means that no potency is given here. Active and inactive are the calls of the source. Calls follow the shape of the dose curve; as a rule, active = well fitted cell-killing curve with a large enough effect in the repeat runs; inconclusive = weak or mixed curves, or effect the other way; inactive = no such curve, though single readings can be large or run the other way. Starred links: 1 amine or outer side, 2 acyl side, 3 side chain; linkers in the order of their positions; H or OH if unused. Positions of bridges follow the written chain, without caps; N, C: chain ends. Non-standard residues stand in square brackets, D forms with d. Residues, ends and D or L forms follow the SMILES beside them. *: point of attachment. X5 = NC1=N[C@@H]([C@H](N[*:1])C(=O)[*:2])C[C@H](O)N1; ΔAla(Z-3-ureido) = NC(=O)N/C=C(\N)C(=O)O; β3hOrn = NCCC[C@H](N)CC(=O)*; Dap = NC[C@H](N)C(=O)O
# Assay: qHTS assay for identifying genotoxic compounds that show differential cytotoxicity against isogenic chicken DT40 cell lines with known DNA damage response pathways - wild type cell line (AID 743012); also: nearly all actives have a fitted effect of over 60% in size
# Settings: DT40 wild type chicken cells viability, CellTiter-Glo, 40 h; series mostly up to 68.4 µM
# Procedure, shortened: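 Cells (DT40 wild type, 300/well) are treated with DMSO-dissolved compounds after a ~0.5 h pre-incubation and kept 40 h at 37 C/5% CO2. Viability is then measured by CellTiter-Glo luminescence following 30 min at room temperature.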
# Potency is read from the fitted curve at half-maximal effect.
row,SMILES,Potency
1,COC1=C(C(=O)O)N2C(=O)[C@@H](NC(=O)[C@H](N)C3=CCC=CC3)[C@H]2SC1,inactive
2,CCNC(=O)[C@@H]1CCCN1C(=O)[C@H](CCCN=C(N)N)NC(=O)[C@H](CC(C)C)NC(=O)[C@@H](CC(C)C)NC(=O)[C@H](Cc1ccc(O)cc1)NC(=O)[C@H](CO)NC(=O)[C@H](Cc1c[nH]c2ccccc12)NC(=O)[C@H](Cc1cnc[nH]1)NC(=O)[C@@H]1CCC(=O)N1,inactive
3,NCCCC[C@H](NC(=O)[C@@H]1CCCN1C(=O)[C@@H]1CSSC[C@H](NC(=O)CNC(=O)CNC(=O)CN)C(=O)N[C@@H](Cc2ccc(O)cc2)C(=O)N[C@@H](Cc2ccccc2)C(=O)N[C@@H](CCC(N)=O)C(=O)N[C@@H](CC(N)=O)C(=O)N1)C(=O)NCC(N)=O (H-GGGCYFQNCPKG-NH2; disulfide 4-9),inactive
4,NCCC[C@H](N)CC(=O)N[C@H]1CNC(=O)[C@H]([C@H]2C[C@H](O)NC(N)=N2)NC(=O)/C(=C/NC(N)=O)NC(=O)[C@H](CO)NC(=O)[C@H](CO)NC1=O (β3hOrn-[Dap]SS[ΔAla(Z-3-ureido)][X5]; lactam 1-C),inactive
5,CCCC1C(=O)N2C(N(C)C)=Nc3ccc(C)cc3N2C1=O (configuration not stated),inactive
6,CC(=O)N[C@@H]1C(O[C@H]2O[C@H](C(=O)O)C(O)[C@H](O)[C@H]2O)[C@H](O)[C@@H](CO)O[C@H]1O[C@@H]1C(C(=O)O)O[C@@H](O[C@H]2[C@H](O)[C@@H](CO)OC(O)[C@@H]2NC(C)=O)[C@H](O)[C@H]1O (some centres not stated),inactive
7,COc1cc(C[C@@H]2NCCc3cc(O)c(O)cc32)cc(OC)c1OC,inactive
8,CC(=O)Nc1c(I)c(C(=O)N[C@H]2C(O)O[C@H](CO)[C@@H](O)[C@@H]2O)c(I)c(N(C)C(C)=O)c1I (some centres not stated),inactive
9,O=C(O)[C@@H](O)[C@H](O)[C@H](O)[C@@H](O)C(=O)O (tested in a mixture with another compound),inactive
10,CC(=O)Nc1c(I)c(C(=O)O)c(I)c(N(C)C(C)=O)c1I,inactive
11,COC(=O)CCC(=O)CN,inactive
12,Cc1ccc(C2(O)CCN(CCCC(=O)c3ccc(F)cc3)CC2)cc1,11.9 µM (active)
13,CNc1cc(OC)c(C(=O)N[C@H]2CCN(Cc3ccccc3)[C@H]2C)cc1Cl,5.96 µM (active)
14,Cc1ccc(S(=O)(=O)NC(=O)N[C@@H](C)Cc2ccccc2)cc1,inactive
15,C=CC1=C(C)C2=CC3=NC(=C(CC(=O)[O-])C4=NC(=C(C)C4=C([O-])[O-])C=c4[n-]c(c(C)c4CC)=CC1=N2)C(CCC(=O)[O-])C3C.[Cu+2].[Na+].[Na+].[Na+] (configuration not stated),29.8 µM (active)
16,CCN(CC)CCOc1ccccc1OC,inactive
17,NC[C@@H]1O[C@H](O[C@H]2[C@@H](O)[C@H](O[C@@H]3[C@@H](O)[C@H](N)C[C@H](N)[C@H]3O[C@H]3O[C@H](CO)[C@@H](O)[C@H](O)[C@H]3N)O[C@@H]2CO)[C@H](N)[C@@H](O)[C@@H]1O,inactive
18,CC(=O)Oc1cccc(C(=O)O)c1OC(C)=O,inactive
19,OC1OC[C@@H](O)[C@H](O)[C@@H]1O (some centres not stated),inactive
20,CO[C@H]1[C@@H](O)[C@H](N)[C@@H](O[C@H]2O[C@H]([C@H](C)N)CC[C@H]2N)[C@H](O)[C@@H]1N(C)C(=O)CN,inactive
21,NCCCC[C@H](NC(=O)[C@@H]1CCCN1C(=O)[C@@H]1CSSC[C@H](N)C(=O)N[C@@H](Cc2ccccc2)C(=O)N[C@@H](Cc2ccccc2)C(=O)N[C@@H](CCC(N)=O)C(=O)N[C@@H](CC(N)=O)C(=O)N1)C(=O)NCC(N)=O,inactive
22,CC(=O)[C@@]1(O)CC[C@H]2[C@@H]3C=C(Cl)C4=CC(=O)[C@@H]5C[C@@H]5[C@]4(C)[C@H]3CC[C@@]21C,inactive
23,CCC(C)[C@@H](N)C(=O)O (some centres not stated),inactive

# Assay: qHTS assay for identifying genotoxic compounds that show differential cytotoxicity against isogenic chicken DT40 cell lines with known DNA damage response pathways - Rev3 mutant cell line (AID 743014); also: nearly all actives have a fitted effect of over 55% in size
# Settings: chicken DT40 Rev3-/- viability, CellTiter-Glo, 40 h; series mostly up to 68.4 µM
row,SMILES,Potency
1,O=C(O)c1ccc(OCCn2ccnc2)cc1,inactive
2,COc1ccc(CNCC(O)COc2ccc3[nH]c(=O)ccc3c2)cc1OC (configuration not stated),inactive
3,Cc1cc(C(=O)NNCc2ccccc2)no1,inactive
4,Nc1ncnc(Nc2ccc(Cl)cc2)n1,inactive
5,CCCCC(=O)OCC(=O)[C@]1(O)Cc2c(O)c3c(c(O)c2[C@@H](O[C@H]2C[C@H](NC(=O)C(F)(F)F)[C@H](O)[C@H](C)O2)C1)C(=O)c1c(OC)cccc1C3=O,1.88 µM (active)
6,CCCCCCCCCCCCCCCCCCCCCCO,inactive
7,O=C1NC(=O)[C@H]2[C@@H]1[C@@H]1C=C[C@H]2C1,inactive
8,O=C(O)C1CCCN1 (configuration not stated),inactive
9,NC(=O)OCC(O)COc1ccc(Cl)cc1 (configuration not stated),inactive
10,COC(=O)CC[C@H](N)C(=O)O,inactive
11,CC1(C)S[C@@H]2[C@H](NC(=O)C(C(=O)O)c3ccsc3)C(=O)N2[C@H]1C(=O)O (some centres not stated),inactive
12,CCOC(=O)Oc1c(OC)cc(C(=O)O[C@@H]2C[C@@H]3CN4CCc5c([nH]c6cc(OC)ccc56)[C@H]4C[C@@H]3[C@H](C(=O)OC)[C@H]2OC)cc1OC,11.4 µM (active)
13,CC(O)CN(C)C (configuration not stated),inactive
14,CO[C@H]1O[C@@H]2O[C@@]3(C)CC[C@H]4[C@H](C)CC[C@@H]([C@H]1C)[C@@]24OO3,1.68 µM (active)
15,CCCCCCCCCCCCCCCC(=O)O[C@@H]1[C@@H](O)[C@@H](O)[C@@H]([C@H](NC(=O)[C@@H]2C[C@@H](CCC)CN2C)[C@H](C)Cl)O[C@@H]1SC,inactive
16,COc1ccccc1N1CCN(CCCC(=O)c2ccc(F)cc2)CC1,11.9 µM (active)
17,COC1=C(C(=O)O)N2C(=O)[C@@H](NC(=O)[C@H](N)C3=CCC=CC3)[C@H]2SC1,inactive
18,CCNC(=O)[C@@H]1CCCN1C(=O)[C@H](CCCN=C(N)N)NC(=O)[C@H](CC(C)C)NC(=O)[C@@H](CC(C)C)NC(=O)[C@H](Cc1ccc(O)cc1)NC(=O)[C@H](CO)NC(=O)[C@H](Cc1c[nH]c2ccccc12)NC(=O)[C@H](Cc1cnc[nH]1)NC(=O)[C@@H]1CCC(=O)N1,inactive
19,NCCCC[C@H](NC(=O)[C@@H]1CCCN1C(=O)[C@@H]1CSSC[C@H](NC(=O)CNC(=O)CNC(=O)CN)C(=O)N[C@@H](Cc2ccc(O)cc2)C(=O)N[C@@H](Cc2ccccc2)C(=O)N[C@@H](CCC(N)=O)C(=O)N[C@@H](CC(N)=O)C(=O)N1)C(=O)NCC(N)=O (H-GGGCYFQNCPKG-NH2; disulfide 4-9),inactive
20,NCCC[C@H](N)CC(=O)N[C@H]1CNC(=O)[C@H]([C@H]2C[C@H](O)NC(N)=N2)NC(=O)/C(=C/NC(N)=O)NC(=O)[C@H](CO)NC(=O)[C@H](CO)NC1=O (β3hOrn-[Dap]SS[ΔAla(Z-3-ureido)][X5]; lactam 1-C),inactive

row,SMILES,Potency
1,CCCC1C(=O)N2C(N(C)C)=Nc3ccc(C)cc3N2C1=O (configuration not stated),inactive
2,CC(=O)N[C@@H]1C(O[C@H]2O[C@H](C(=O)O)C(O)[C@H](O)[C@H]2O)[C@H](O)[C@@H](CO)O[C@H]1O[C@@H]1C(C(=O)O)O[C@@H](O[C@H]2[C@H](O)[C@@H](CO)OC(O)[C@@H]2NC(C)=O)[C@H](O)[C@H]1O (some centres not stated),inactive
3,COc1cc(C[C@@H]2NCCc3cc(O)c(O)cc32)cc(OC)c1OC,inactive
4,CC(=O)Nc1c(I)c(C(=O)N[C@H]2C(O)O[C@H](CO)[C@@H](O)[C@@H]2O)c(I)c(N(C)C(C)=O)c1I (some centres not stated),inactive
5,O=C(O)[C@@H](O)[C@H](O)[C@H](O)[C@@H](O)C(=O)O (tested in a mixture with another compound),inactive
6,CC(=O)Nc1c(I)c(C(=O)O)c(I)c(N(C)C(C)=O)c1I,inactive
7,COC(=O)CCC(=O)CN,inactive
8,Cc1ccc(C2(O)CCN(CCCC(=O)c3ccc(F)cc3)CC2)cc1,11.9 µM (active)
9,CNc1cc(OC)c(C(=O)N[C@H]2CCN(Cc3ccccc3)[C@H]2C)cc1Cl,4.73 µM (active)
10,Cc1ccc(S(=O)(=O)NC(=O)N[C@@H](C)Cc2ccccc2)cc1,inactive
11,C=CC1=C(C)C2=CC3=NC(=C(CC(=O)[O-])C4=NC(=C(C)C4=C([O-])[O-])C=c4[n-]c(c(C)c4CC)=CC1=N2)C(CCC(=O)[O-])C3C.[Cu+2].[Na+].[Na+].[Na+] (configuration not stated),23.7 µM (active)
12,CCN(CC)CCOc1ccccc1OC,inactive
13,NC[C@@H]1O[C@H](O[C@H]2[C@@H](O)[C@H](O[C@@H]3[C@@H](O)[C@H](N)C[C@H](N)[C@H]3O[C@H]3O[C@H](CO)[C@@H](O)[C@H](O)[C@H]3N)O[C@@H]2CO)[C@H](N)[C@@H](O)[C@@H]1O,inactive
14,CC(=O)Oc1cccc(C(=O)O)c1OC(C)=O,inactive
15,OC1OC[C@@H](O)[C@H](O)[C@@H]1O (some centres not stated),inactive
16,CO[C@H]1[C@@H](O)[C@H](N)[C@@H](O[C@H]2O[C@H]([C@H](C)N)CC[C@H]2N)[C@H](O)[C@@H]1N(C)C(=O)CN,inactive
17,NCCCC[C@H](NC(=O)[C@@H]1CCCN1C(=O)[C@@H]1CSSC[C@H](N)C(=O)N[C@@H](Cc2ccccc2)C(=O)N[C@@H](Cc2ccccc2)C(=O)N[C@@H](CCC(N)=O)C(=O)N[C@@H](CC(N)=O)C(=O)N1)C(=O)NCC(N)=O,inactive
18,CC(=O)[C@@]1(O)CC[C@H]2[C@@H]3C=C(Cl)C4=CC(=O)[C@@H]5C[C@@H]5[C@]4(C)[C@H]3CC[C@@]21C,inactive
19,CCC(C)[C@@H](N)C(=O)O (some centres not stated),inactive
